Experiment [1] addresses Peroxisome proliferator-activated receptor alpha (Homo sapiens) (UniProt Q07869). Description: qHTS assay for small molecule agonists of the peroxisome proliferator-activated receptor alpha (PPARalpha) signaling pathway (AID 651778). Also: % of control where 0% means no effect. Conditions: PathHunter PPARalpha complementation, chemiluminescence, 6 h; stronger effect = higher value. The procedure, abridged: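 Enzyme-fragment complementation assay in which ligand-bound PPARalpha translocates and forms an active enzyme that generates chemiluminescence. Cells were plated overnight, exposed to compound for 6 hr at 37 C, and then given detection reagent for 60 min at room temperature.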

Experiment [2] can be described thus: qHTS assay for small molecule agonists of the antioxidant response element (ARE) signaling pathway measured by Nrf2-dependant transcriptional activity - cell viability counter screen (AID 720653; active = well fitted curve in the direction sought with a large enough effect in the repeat runs; an effect the other way counts as inactive or inconclusive; also: % is scaled to controls: 0 for no effect and ±100 for the full control effect). To be noted: ARE-bla HepG2 viability, CellTiter-Glo ATP luminescence, 16 h; max response: stronger effect = lower value. The procedure, abridged:
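ARE-bla HepG2 cells treated with compounds for 16 h at 37C; this counter screen measures viability as intracellular ATP by CellTiter-Glo luminescence after 30 min at room temperature.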

Experiment [3] is described as follows: qHTS assay for cell viability of HEK293 cells (AID 743288). Also: % is scaled to controls: 0 for no effect and ±100 for the full control effect; nearly all actives have a fitted effect of over 50% in size. Conditions: ATP luminescence (CellTiter-Glo), 18 h; max response: stronger effect = lower value. The procedure, abridged: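 Parental HEK293 cells, 2,000 per well, preincubated at least 5 h at 37 C, then exposed to compounds in DMSO for 18 h at 37 C. Viability by CellTiter-Glo ATP luminescence after 30 min at room temperature.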

Experiment [4] is described as follows: qHTS assay for cell viability of the p53RE-bla HCT-116 cell line (AID 743292). Also: % is scaled to controls: 0 for no effect and ±100 for the full control effect; nearly all actives have a fitted effect of over 55% in size. To be noted: p53RE-bla HCT-116 viability, ATP luminescence, 16 h; series mostly up to 95 µM. The procedure, abridged: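 In this qHTS counter-screen, metabolically competent p53RE-bla HCT-116 cells were counted via their ATP content. Compounds were applied for 16 h at 37 C and luciferase-coupled luminescence was measured.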

A short description of experiment [5]: qHTS profiling for inhibitors of Plasmodium falciparum (3D7) proliferation (AID 743322).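 Also: infected erythrocytes exposed to compound for 72 h before lysis; 100% = DMSO vehicle wells and 0% = 0.29 µM artemisinin.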 To be noted: P. falciparum 3D7 proliferation; at 28.7 µM (top of the series). In short, it runs like this: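 Erythrocytes infected with P. falciparum (0.3% parasitemia, 2.5% hematocrit) incubated with compounds 72 h at 37 C, 5% CO2. Lysis with saponin/Triton buffer containing SYBR Green I, overnight at room temperature in the dark; DNA fluorescence (485/535 nm) normalised to 0.29 uM artemisinin and DMSO.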

A short description of experiment [6]: qHTS profiling for inhibitors of Plasmodium falciparum (DD2) proliferation (AID 743323; call rule not given here). To be noted: lower = more inhibition; at 28.7 µM (top of the series). The procedure, abridged:
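Parasite proliferation measured via DNA-dye fluorescence, as uninfected erythrocytes lack DNA. Cultures at 0.3% parasitemia and 2.5% hematocrit incubated 72 h with compound; signal scaled between vehicle and 0.29 uM artemisinin wells.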

Experiment [7] can be described thus: qHTS profiling for inhibitors of Plasmodium falciparum (HB3) proliferation (AID 743324).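 Also: 100% = DMSO vehicle wells and 0% = artemisinin-treated control wells.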 Conditions: Plasmodium falciparum HB3 blood-stage proliferation; at 28.7 µM (top of the series). In short, it runs like this:
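P. falciparum HB3 grown in erythrocytes (0.3% parasitemia, 2.5% hematocrit final) with compound for 72 h at 37 C, 5% CO2. Parasite DNA detected by SYBR Green after saponin/triton lysis overnight; normalized to 0.29 uM artemisinin and DMSO.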

Experiment [8] addresses Rap guanine nucleotide exchange factor 4 (Homo sapiens) (UniProt Q8WZA2). Description: Confirmatory qHTS for agonist of cAMP-regulated guanine nucleotide exchange factor 4 (EPAC2) (AID 1645884).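 Also: nucleotide exchange releases bodipy-GDP from Rap1 and this lowers its fluorescence; % is scaled to controls: 0 for no effect and ±100 for the full control effect; nearly all actives have a fitted effect of over 65% in size.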 To be noted: EPAC2 GEF activity, Rap1B-BODIPY-GDP fluorescence, percent relative to cAMP agonist control; series mostly up to 154 µM.
In experiment [9] the target is Tumor susceptibility gene 101 protein (Homo sapiens) (UniProt Q99816). Description: qHTS Assay for Iinhibitors of HIV-1 Budding by Blocking the Interaction of PTAP/TSG101: Hit Validation (AID 651600). Also: % is scaled to controls: 0 for no effect and ±100 for the full control effect; nearly all actives have a fitted effect of over 70% in size. Conditions: PTAP peptide/TSG101 UEV interaction, biochemical assay; series mostly up to 57.5 µM. The procedure, abridged:
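Fluorescence polarization binding assay: Tsg101 binding domain (10 uM) mixed with compounds and FITC-labeled PTAP peptide (50 nM) in HEPES pH 7.5, 0.15 M NaCl, 0.01% Tween 20, EDTA, TCEP; 20 min at r.t.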

Another experiment relates to 7G8. Description: qHTS profiling for inhibitors of Plasmodium falciparum proliferation (AID 504749). Also: nearly all actives have a fitted effect of over 60% in size. Also: potency is read from the fitted curve at half-maximal effect. Conditions: P. falciparum in erythrocytes, SYBR Green DNA, 72 h; series mostly up to 28.7 µM. The procedure, abridged: (§1)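 Readout was DNA-dye fluorescence from lysed cultures, ex 485/em 535 nm. Parasitized red cells had grown 72 h with compound; data scaled between 0.29 uM artemisinin and DMSO wells and corrected using vehicle-only plates.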

A short description of experiment [10]: NCATS anti-infectives library activity on HEK293 viability as a counter-qHTS vs the C. elegans viability qHTS (AID 1745854).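 Also: HEK293 cells exposed to compounds for 24 hr before the viability read; % is scaled to controls: 0 for no effect and ±100 for the full control effect.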 Conditions: HEK293 viability counter-screen; series mostly up to 41.8 µM. The procedure, abridged:
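Cytotoxicity in human HEK293 cells is measured by ATP-dependent CellTiter-Glo luminescence following a 24 hr incubation with titrated library compounds at 37C. Top final concentration is 41.7 uM.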

The nature of experiment [11]: NCATS anti-infectives library activity on the primary C. elegans qHTS viability assay (AID 1745855; calls by dose curve). Conditions: C. elegans worm area imaging, day 7; series mostly up to 41.8 µM. In short, it runs like this: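 Viability is taken from GFP fluorescence of PE254-GFP-FLuc C. elegans imaged by laser cytometry over 7 days. Ten L1 worms per well grow at 21 °C on TOP10 E. coli capsules with titrated compound; levamisole marks toxicity.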

A further experiment has as its system CP297. Description: qHTS profiling for inhibitors of Plasmodium falciparum proliferation (AID 504749). Also: nearly all actives have a fitted effect of over 60% in size. Also: potency is read from the fitted curve at half-maximal effect. To be noted: P. falciparum in erythrocytes, SYBR Green DNA, 72 h; series mostly up to 28.7 µM. The procedure, abridged: as §1
Experiment [12] in a line: Confirmation and Secondary Assay for Modulators of Hemoglobin Beta Chain Splicing at IVS2 654 locus (AID 910).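 Also: HeLa cells stably carrying EGFP split by mutant beta-globin IVS2-654 intron; % of control where 0% means no effect.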 Conditions: HeLa EGFP-654 splicing reporter, GFP fluorescence, 48 h; series mostly up to 46.1 µM. In short, it runs like this: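 HeLa cells stably expressing EGFP interrupted by β-globin IVS2-654 intron, seeded overnight in Opti-MEM/2% FCS, then treated 2 days at 37 °C. Restored splicing read as total peak GFP intensity per well by laser scanning cytometry (488 nm excitation, 500–520 nm emission); 500 nM antisense PNA as control.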

The nature of experiment [13]: Confirmation and Secondary Assay for Modulators of Hemoglobin Beta Chain Splicing at IVS2 705 locus (AID 930).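 Also: HeLa cells stably expressing the EGFP-705 splicing reporter; GFP fluorescence per well restored by corrected splicing of the IVS2-705 intron in EGFP; % of control where 0% means no effect.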 Conditions: HeLa EGFP-705 splicing reporter, GFP fluorescence, 48 h; series mostly up to 46.1 µM. In short, it runs like this:
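Stable HeLa line with EGFP disrupted by mutant beta-globin intron 2 (705). Overnight attachment, then 2 days of compound at 37C, 5% CO2. Signal: peak GFP intensity summed over objects 5-250 µm.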

Experiment [14] in a line: Confirmatory screen GU Rhodamine qHTS for Zika virus inhibitors qHTS (AID 1347157).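 Also: plate controls were no-inhibitor wells for no effect and no-enzyme wells for full effect; nearly all actives have a fitted effect of over 70% in size.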 To be noted: purified enzyme assay, Rhodamine110 substrate fluorescence, 15 min; series mostly up to 114 µM. In short, it runs like this: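 Buffer 10 mM Tris-HCl pH 8.0, 0.01% Tween 20. Unlinked protease 25 nM; compound preincubation 15 min, RT, protected from light. Substrate Rhod110, 1.5 microM; ~15% conversion in 15 min.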

The nature of experiment [15]: Primary qHTS for inhibitors of SARS-S pseudo-typed particle cell entry (AID 1479145; calls by dose curve; also: % is scaled to controls: 0 for no effect and ±100 for the full control effect; nearly all actives have a fitted effect of over 45% in size). Conditions: SARS-S pseudotyped particle cell entry, luciferase reporter; series mostly up to 57.1 µM.
Experiment [16] can be described thus: Primary qHTS for Huh7 cytotoxicity: counterscreen for inhibitors of MERS-S pseudotyped particle cell entry (AID 1479147; calls by dose curve; also: % is scaled to controls: 0 for no effect and ±100 for the full control effect). Conditions: cell viability read-out; series mostly up to 57.1 µM.
Experiment [17] in a line: Primary qHTS for inhibitors of MERS-S pseudo-typed particle cell entry (AID 1479149; calls by dose curve; also: % is scaled to controls: 0 for no effect and ±100 for the full control effect; nearly all actives have a fitted effect of over 60% in size). Conditions: MERS-S pseudotyped particle entry, luciferase; series mostly up to 57.1 µM.
A short description of experiment [18]: Primary qHTS for Vero E6 cytotoxicity: counterscreen for inhibitors of SARS-S pseudo-typed particle cell entry (AID 1479150; calls by dose curve). To be noted: cell viability; series mostly up to 57.1 µM.

Each structure is given as a SMILES string. Results filed as inconclusive are left out. The source made the active and inactive calls. Unless noted, calls follow the shape of the dose curve; as a rule, active = well fitted curve in the direction sought with a large enough effect; inconclusive = small, poorly fitted or top-dose-only effect, or another doubt; inactive = no such curve, though single readings can be large; an effect the other way counts as inactive or inconclusive.

Sequence of Tumor susceptibility gene 101 protein (Homo sapiens) (Q99816 whole entry, looked up, the tested form may be a part): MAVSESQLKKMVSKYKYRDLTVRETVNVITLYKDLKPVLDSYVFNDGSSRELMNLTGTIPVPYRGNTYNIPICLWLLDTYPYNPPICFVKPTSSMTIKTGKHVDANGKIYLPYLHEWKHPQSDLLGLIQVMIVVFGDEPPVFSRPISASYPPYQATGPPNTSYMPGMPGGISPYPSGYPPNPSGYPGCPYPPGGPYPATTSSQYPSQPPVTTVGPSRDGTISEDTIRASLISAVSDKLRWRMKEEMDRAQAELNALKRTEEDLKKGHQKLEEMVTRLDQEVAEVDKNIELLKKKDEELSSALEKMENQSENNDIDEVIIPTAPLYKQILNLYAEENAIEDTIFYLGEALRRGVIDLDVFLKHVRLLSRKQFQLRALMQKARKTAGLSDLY
Sequence of Peroxisome proliferator-activated receptor alpha (Homo sapiens) (Q07869 whole entry, looked up, the tested form may be a part): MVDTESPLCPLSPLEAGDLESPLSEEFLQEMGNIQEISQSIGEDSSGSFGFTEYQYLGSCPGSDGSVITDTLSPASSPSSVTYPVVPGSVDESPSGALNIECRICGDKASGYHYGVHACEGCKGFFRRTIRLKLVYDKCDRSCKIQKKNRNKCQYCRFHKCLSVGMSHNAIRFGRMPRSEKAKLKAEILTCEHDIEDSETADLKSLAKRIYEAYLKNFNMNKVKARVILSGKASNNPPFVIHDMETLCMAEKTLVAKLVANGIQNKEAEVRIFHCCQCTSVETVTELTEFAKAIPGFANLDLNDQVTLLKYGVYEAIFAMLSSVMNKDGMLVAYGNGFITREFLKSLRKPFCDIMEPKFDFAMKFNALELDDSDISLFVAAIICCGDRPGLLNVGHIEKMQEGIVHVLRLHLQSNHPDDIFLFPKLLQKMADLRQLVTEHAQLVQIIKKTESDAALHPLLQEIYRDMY
Sequence of Rap guanine nucleotide exchange factor 4 (Homo sapiens) (Q8WZA2 whole entry, looked up): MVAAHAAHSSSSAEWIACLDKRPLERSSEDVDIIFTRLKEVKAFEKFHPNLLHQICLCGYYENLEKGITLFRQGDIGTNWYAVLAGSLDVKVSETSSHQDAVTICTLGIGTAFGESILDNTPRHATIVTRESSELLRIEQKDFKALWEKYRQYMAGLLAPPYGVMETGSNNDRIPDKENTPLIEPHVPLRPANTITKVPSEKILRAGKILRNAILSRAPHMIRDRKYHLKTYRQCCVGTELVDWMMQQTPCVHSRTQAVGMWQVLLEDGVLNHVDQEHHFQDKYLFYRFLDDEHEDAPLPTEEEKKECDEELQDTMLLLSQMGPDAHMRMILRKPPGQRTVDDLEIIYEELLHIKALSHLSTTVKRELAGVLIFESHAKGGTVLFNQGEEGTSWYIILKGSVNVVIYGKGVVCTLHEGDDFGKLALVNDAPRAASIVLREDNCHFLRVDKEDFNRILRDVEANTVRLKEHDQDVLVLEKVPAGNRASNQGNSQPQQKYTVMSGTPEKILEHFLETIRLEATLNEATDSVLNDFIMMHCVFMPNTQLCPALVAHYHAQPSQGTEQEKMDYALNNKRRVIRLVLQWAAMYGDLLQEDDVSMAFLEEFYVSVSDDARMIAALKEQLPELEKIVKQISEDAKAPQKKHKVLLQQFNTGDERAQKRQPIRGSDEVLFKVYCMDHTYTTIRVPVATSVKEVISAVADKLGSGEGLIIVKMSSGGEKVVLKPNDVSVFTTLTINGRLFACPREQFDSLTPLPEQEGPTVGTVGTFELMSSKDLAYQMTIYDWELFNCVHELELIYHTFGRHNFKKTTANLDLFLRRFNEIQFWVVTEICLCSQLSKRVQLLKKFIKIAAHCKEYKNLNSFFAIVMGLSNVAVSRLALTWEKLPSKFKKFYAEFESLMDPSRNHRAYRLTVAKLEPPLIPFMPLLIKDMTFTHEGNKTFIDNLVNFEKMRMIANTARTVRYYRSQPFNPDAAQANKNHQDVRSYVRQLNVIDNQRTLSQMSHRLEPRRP

As for `Cc1ccc2cc3c(ccc4ccccc43)c3c2c1CC3`, the values for the max response in [1], in [2] and in [3] were -0.967% (inactive), -7.15% (inactive) and -7.81% (inactive), respectively. In addition, the compound was classed as inactive in experiment [4].
`CCCCC[C@H]1C(=O)O[C@H](C)[C@H](NC(=O)c2cccc(NC=O)c2O)C(=O)O[C@@H](C)[C@@H]1OC(=O)CC(C)C`: in experiment [5], the remaining parasite growth % (stronger effect = lower value) is 20.4%. The same compound displayed an activity, percent of control in experiment [6] of 8.53%. This compound yielded a remaining proliferation (% of control), lower = more inhibition in experiment [7] of 6.18%.
`CN1Cc2ccccc2[C@@H]2c3cccc4[nH]cc(c34)C[C@H]21`: the call in experiment [8] was inactive.
On to `CC(C)C[C@H]1C(=O)N2CCCC2[C@]2(O)O[C@](NC(=O)[C@@H]3C=C4c5cccc6[nH]cc(c56)CC4N(C)C3)(C(C)C)C(=O)N12` (stereo not given in full), for which the outcome in experiment [9] was inactive.
As for `CC(C)[C@@]1(NC(=O)[C@H]2CC3c4cccc5[nH]cc(c45)C[C@H]3N(C)C2)O[C@@]2(O)C3CCCN3C(=O)[C@@H](Cc3ccccc3)N2C1=O` (stereo not given in full), the Potency in the experiment on 7G8 is 199 nM (active).
With `CCC(=O)CCCCC[C@@H]1NC(=O)[C@H]2CCCCN2C(=O)[C@H]([C@@H](C)CC)NC(=O)[C@H](Cc2cn(OC)c3ccccc23)NC1=O`, the Potency entry in [10] and in experiment [11] was “inactive” throughout.
As for `CCN1C[C@]2(COC)[C@H](O)C[C@H](OC)[C@]34C1C([C@H](OC)[C@H]23)[C@]1(OC(C)=O)C2[C@@H](OC(=O)c3ccccc3)C(O)(C[C@H]24)[C@@H](OC)[C@@H]1O`, the Potency result in the experiment with CP297 was “inactive”.
In the case of `O=C(O)c1ccccc1-c1c2cc(Br)c(=O)cc-2oc2[c]([Hg])c(O)c(Br)cc12`, the Potency result in experiment [12] and in [14] was “inactive” in each case. The compound was classed as inactive in experiment [13].
Take `CCC(=O)NS(=O)(=O)c1ccc(-c2c(-c3ccccc3)noc2C)cc1`: the Potency entry in [15] and in experiment [17] was “inactive” each time. The result in [16] and in experiment [18] was inactive.

Values taken from PubChem BioAssay (NCATS).
